In paper PMC7819943, “Rice protein-binding microarrays: a tool to detect cis-acting elements near promoter regions in rice”:
In all, about 68,000 sequences were measured (“fluorescence intensity (a.u.)”: median about 9,100, highest 2% from about 16,000 on). What follows is part of a selection rich in the highest values, with near analogues and random picks from the rest.

molecular target: OsWRKY34 (Oryza sativa, UniProt Q0JBA9 1-250); experiment: protein-binding microarray (RPBM); PBS, 2% BSA, 51.3 ng/ul salmon testes DNA, 50 uM zinc acetate, 200 nM TF, 25 C, 1 h; high values mean tight binding; conditions: protein: recombinant; tags: N-terminal polyhistidine and DsRed monomer fusion (pET32a); label: CyDye5-dUTP incorporated in the synthesized complementary strand; 3' TTTTT single-stranded linker to array surface; dsDNA, one strand shown
Summary of the method: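 Binding signal here means per-feature fluorescence intensity in arbitrary units. The values were read on an Axon 4000B scanner after a custom Agilent array, double-stranded by primer extension with Cy5-dUTP, was incubated with 200 nM protein at 25 °C for 1 h in PBS with 2% BSA, salmon testes DNA and 50 µM zinc acetate, then washed. The proteins were transcription factors with an N-terminal polyhistidine tag and DsRed, expressed in E. coli BL21-CodonPlus and purified on Ni–NTA.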

Chain of OsWRKY34 (Q0JBA9 entry or part of it): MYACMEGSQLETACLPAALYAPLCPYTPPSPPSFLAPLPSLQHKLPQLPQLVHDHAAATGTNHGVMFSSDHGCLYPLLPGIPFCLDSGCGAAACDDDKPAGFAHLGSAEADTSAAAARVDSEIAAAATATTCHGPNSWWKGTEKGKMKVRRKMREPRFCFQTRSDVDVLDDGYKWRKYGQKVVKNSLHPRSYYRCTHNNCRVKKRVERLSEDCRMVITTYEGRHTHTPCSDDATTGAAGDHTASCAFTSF

| Sequence | binding signal |
| --- | --- |
| GAACGGTCAAACATGTGCTAAAAAGTCAACGGTGTCAAACCGGAGTCACCTAGTGCAG | 10100 fluorescence intensity (a.u.) |
| AAAGGTGGTGGTAGGGGATAGATCCGGGGCGGGCGGCATGCGGAGTCACCTAGTGCAG | 23400 fluorescence intensity (a.u.) |
| TCGTCGGCGTCGCGTTCACGGCCGCCGTGGCCGTGGCCGTCGGAGTCACCTAGTGCAG | 16500 fluorescence intensity (a.u.) |
| GTTGAGGGACCCGCTGGATCTGGTTTTTGATTGAAGGATACGGAGTCACCTAGTGCAG | 8800 fluorescence intensity (a.u.) |
| CTGGGTGTTCAGATATATTACTAGAGGTCATACCATACAACGGAGTCACCTAGTGCAG | 8130 fluorescence intensity (a.u.) |
| CCCTCTCTCTATTTAAGCAAGCACATTCTCCTCTTCTTCTCGGAGTCACCTAGTGCAG | 8240 fluorescence intensity (a.u.) |
| GGCGGGAGGCGCGGGCGGCGAGGTGCTCCTCTTCTCTCTCCGGAGTCACCTAGTGCAG | 9060 fluorescence intensity (a.u.) |
| GATTGGTTGTTTGTTCTGTTTTGGACATGCTTGTTAATTACGGAGTCACCTAGTGCAG | 17100 fluorescence intensity (a.u.) |
| AATGTATGACGCCGTTGACTTTTTAACAAATATTTGACATCGGAGTCACCTAGTGCAG | 20300 fluorescence intensity (a.u.) |
| GATGTTCCTGGCCGTGATCGAGCTCCTGCGTTCTTGCTTACGGAGTCACCTAGTGCAG | 10400 fluorescence intensity (a.u.) |
| TCGCCGTTCGCTGGTATATGCCGTTGTCTTGGAATCATCTCGGAGTCACCTAGTGCAG | 11100 fluorescence intensity (a.u.) |
| CCCATTTGCCATGTCAACGCACCGTACTAATTAATCCTTGCGGAGTCACCTAGTGCAG | 10200 fluorescence intensity (a.u.) |
| GGCGATCCGGCTTAACTACTTTGTTTGTTTCTCTGTGCAACGGAGTCACCTAGTGCAG | 8480 fluorescence intensity (a.u.) |
| TAAACTTGCTCTGATGCGCCCACACGGGGCCACGGCGCGCCGGAGTCACCTAGTGCAG | 9010 fluorescence intensity (a.u.) |
| TGGGGATGCGGGGTGGCGCGGGAGGAGGGAGAGGACGGAGCGGAGTCACCTAGTGCAG | 8670 fluorescence intensity (a.u.) |
| ATGTTTGACGCCGTTGATATTTTAGCACATGTTTGACTGTCGGAGTCACCTAGTGCAG | 11400 fluorescence intensity (a.u.) |
| TGTATAGTTTAGGGGTGAAGATTTCTGGTTTTGTGGTTAACGGAGTCACCTAGTGCAG | 11500 fluorescence intensity (a.u.) |
| TACATTACTTCATATTTTTTTCTGTTTGTGATTTCTATTTCGGAGTCACCTAGTGCAG | 9740 fluorescence intensity (a.u.) |
| ATATTGGTGGGCGCGGATTTTAATAGGTGGGCGGTGGATTCGGAGTCACCTAGTGCAG | 8430 fluorescence intensity (a.u.) |
| ATGTGTGACTTGTCTTTTTAATTTTTTTTTTAATTTTTTTCGGAGTCACCTAGTGCAG | 9610 fluorescence intensity (a.u.) |
| CTAGTCCTTCGTTTGAGTCCTTATATAACATTGATAGTACCGGAGTCACCTAGTGCAG | 8500 fluorescence intensity (a.u.) |
| GTTAACTTTTTAGAACATGTTTGACCGTTCGTCTTATTCACGGAGTCACCTAGTGCAG | 8930 fluorescence intensity (a.u.) |

| Sequence | binding signal |
| --- | --- |
| ACGGCACCTCATAGATTATTCCGTCCGTTCCAACAACCTCCGGAGTCACCTAGTGCAG | 8320 fluorescence intensity (a.u.) |
| CTTGTTGATGTGGGTGTTTCTTGGTCGATCCTTCTTGTTTCGGAGTCACCTAGTGCAG | 8330 fluorescence intensity (a.u.) |
| GAACCTGTCTACATCGGCCGTGTCTCGTGCACTTGCTCTCCGGAGTCACCTAGTGCAG | 10700 fluorescence intensity (a.u.) |
| CCTCCTTTGTTCTTGCTCCTCTTTGCACGCAAAGAATCGGCGGAGTCACCTAGTGCAG | 9110 fluorescence intensity (a.u.) |
| TACTATTTTTTTCTATAACTATTTATGTCACATGTAAATACGGAGTCACCTAGTGCAG | 8300 fluorescence intensity (a.u.) |
| TCTCTCGCCGATTCCGCCACCGCCGCCGCGCCGCGCCTCGCGGAGTCACCTAGTGCAG | 9420 fluorescence intensity (a.u.) |
| ATTATATTTTAGGTCGCATTTTGATTCTTTTCATGTAATCCGGAGTCACCTAGTGCAG | 8660 fluorescence intensity (a.u.) |
| AGAGCTTGTGTGGTGGTGGGGCATCAGTGTGTCAGTTGTGCGGAGTCACCTAGTGCAG | 17100 fluorescence intensity (a.u.) |
| GAGGCGGGTGATAGCGCGGTGGGGCGGTGGCGGCGGTGGACGGAGTCACCTAGTGCAG | 13000 fluorescence intensity (a.u.) |
| CACGCGATGAAATCATCTGCGCATCCTGTACTTTCAATTTCGGAGTCACCTAGTGCAG | 8030 fluorescence intensity (a.u.) |
| ATGATAGGTCCTGGACTCACAAGTTATTGAGAACGGCACGCGGAGTCACCTAGTGCAG | 50900 fluorescence intensity (a.u.) |
| ATACATGACGCCGTTGATTTTTTAATCAACGTTTGACCATCGGAGTCACCTAGTGCAG | 8210 fluorescence intensity (a.u.) |
| CTAGGGTTAGGGGTTTGGGTGGGGAAATTTTCACGAGGGACGGAGTCACCTAGTGCAG | 14600 fluorescence intensity (a.u.) |
| TTCACGTAACTTACTTGCTCTAATCGTCGGTGGCTGGATCCGGAGTCACCTAGTGCAG | 9270 fluorescence intensity (a.u.) |
| TTTAGACTTCTTCCAACTGGAATGCGTTTGACCCTAACCACGGAGTCACCTAGTGCAG | 8180 fluorescence intensity (a.u.) |
| AACCCTCGCTTTCTTTGATAATCATTCCTAACTGCCTGGTCGGAGTCACCTAGTGCAG | 8170 fluorescence intensity (a.u.) |
| AGTTGAGGGATCCGTTGTATCTGGTTTTGCGGTTGAAGGACGGAGTCACCTAGTGCAG | 8570 fluorescence intensity (a.u.) |
| TTTATACATGGTTTGTGTTTTTCTCACTTTGGGTTGGGGACGGAGTCACCTAGTGCAG | 18000 fluorescence intensity (a.u.) |
| GCCCGCTGCTATTCTCTCTCATCTTTTATCCTATTAAAATCGGAGTCACCTAGTGCAG | 13200 fluorescence intensity (a.u.) |
| GTACGACAGTAGTTGTTTTTCTCGCTTTTGATTTTGAGTCCGGAGTCACCTAGTGCAG | 8560 fluorescence intensity (a.u.) |
| TTCGTTTTTCTTTTTTTTTTGATGGGGAGGTTGTAAAATGCGGAGTCACCTAGTGCAG | 13800 fluorescence intensity (a.u.) |
| GGGTGGAGGAGGGGACTTCGGGAGGGCGGTGGCGAGGGCGCGGAGTCACCTAGTGCAG | 16400 fluorescence intensity (a.u.) |
